This passage reports outcome and AC50 results from PubChem BioAssay (EPA / NIEHS).

The term AC50 denotes the concentration giving half of the maximal activity seen.

Assay [1] can be described thus: ATG_PPRE_CIS: Attagene CIS-FACTORIAL HepG2 Assay for human Peroxisome Proliferator-activated Response Element (PPRE) (AID 2282958). Conditions: HepG2 PPRE cis-element reporter, Attagene transcription factor profiling; actives raise or lower the signal. In short, it runs like this:
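HepG2, transient MRTU transfection (cis promoter elements, endogenous TFs). 24 h dosing. RNA → oligo(dT) RT → PCR → 6-FAM primer extension → HpaI digest → CE. Bidirectional fit vs DMSO.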

A short description of assay [2]: ATG_RORE_CIS: Attagene CIS-FACTORIAL HepG2 Assay for human RAR-related Orphan Receptor Element (RORE) (AID 2282959). Conditions: HepG2 Attagene cis-factorial RORE reporter, mRNA; actives raise or lower the signal. In outline: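 Transient MRTU transfection of human HepG2 liver cells (FuGene 6); 24 h compound exposure; TriZol RNA, oligo(dT) RT, PCR, FAM labeling, HpaI cut, CE fragment analysis. DMSO = negative control/baseline.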

Assay [3] in a line: ATG_Sox_CIS: Attagene CIS-FACTORIAL HepG2 Assay for human SRY-box transcription factor (SOX) (AID 2282960). Conditions: HepG2 Attagene cis-factorial SOX reporter, mRNA; actives raise or lower the signal. In outline: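 Endogenous factor activity in human liver HepG2 cells carrying transfected cis-regulated reporter units. RNA taken 24 h post-dose, reverse-transcribed, PCR-amplified and sized by capillary electrophoresis. Gain or loss of signal fitted relative to DMSO.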

Assay [4] addresses Transcription factor Sp1 (Homo sapiens) (UniProt P08047). The assay is described as follows: ATG_Sp1_CIS: Attagene CIS-FACTORIAL HepG2 Assay for human Specificity Protein 1 (Sp1) (AID 2282961). Conditions: HepG2 Sp1 cis-reporter transcription, actives raise or lower the signal. In outline:
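Transient MRTU-transfected HepG2, 24 h compound exposure. Total RNA → oligo(dT) RT → PCR of reporter → 6-FAM primer extension → HpaI digest → CE. Endpoint fitted both directions vs DMSO.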

Assay [5] is described as follows: ATG_SREBP_CIS: Attagene CIS-FACTORIAL HepG2 Assay for human Sterol Regulatory Element Binding (SREBP) (AID 2282962). Conditions: HepG2 Attagene cis-factorial SREBP reporter, mRNA; actives raise or lower the signal. In short, it runs like this: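 Endogenous factor activity is measured in HepG2 through multiplexed reporter units under cis-element control. Following a 24 h incubation, reporter transcripts are reverse-transcribed, PCR-amplified and sized by capillary electrophoresis; activity is fitted in both directions relative to DMSO.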

Assay [6] has as its target Signal transducer and activator of transcription 3 (Homo sapiens) (UniProt P40763). The assay is described as follows: ATG_STAT3_CIS: Attagene CIS-FACTORIAL HepG2 Assay for human Signal Transducer and Activator of Transcription 3 (STAT3) (AID 2282963). Conditions: HepG2, Attagene cis-factorial STAT3 reporter transcription; actives raise or lower the signal. In outline:
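Fluorescence intensity of 6-FAM-labelled reporter fragments, separated by capillary electrophoresis after RT-PCR, gave the signal. Cells were HepG2 transfected with cis-element reporter units and treated 24 h; fitting was bidirectional relative to DMSO.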

Assay [7] can be described thus: ATG_TA_CIS: Attagene CIS-FACTORIAL HepG2 Assay for human TA Basal Promoter (AID 2282964). Conditions: HepG2 Attagene CIS-factorial TA basal promoter reporter; actives raise or lower the signal. In short, it runs like this: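 Transfected HepG2, 24 h compound exposure; RNA → RT-PCR → FAM primer extension → HpaI cut → CE fluorescence. Gain/loss-of-signal fitted against DMSO negative control. Background-control readout.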

A short description of assay [8]: ATG_TCF_b_cat_CIS: Attagene CIS-FACTORIAL HepG2 Assay for human T-Cell-Factor with beta-catenin (TCF/b-cat) (AID 2282965). Conditions: HepG2 TCF/beta-catenin cis-reporter transcription, actives raise or lower the signal. In outline: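 Cells of the HepG2 line carry transiently transfected reporter units whose promoters respond to endogenous factors. Twenty-four hours post-dosing, reporter mRNA induction is measured by fluorescent RT-PCR and capillary electrophoresis, with DMSO as baseline.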

Assay [9] is described as follows: ATG_TAL_CIS: Attagene CIS-FACTORIAL HepG2 Assay for human TAL Basal Promoter (AID 2282966).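 Note: background control endpoint measuring basal TAL promoter reporter mRNA not a specific factor.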 Conditions: HepG2 Attagene cis-factorial TAL promoter reporter; actives raise or lower the signal. In outline:
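Basal-promoter background-control endpoint from a multiplexed HepG2 reporter panel. Cells were exposed 24 h, then reporter mRNA was read by RT-PCR/CE fluorescence and fitted in both directions relative to DMSO.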

Assay [10] in a line: ATG_TGFb_CIS: Attagene CIS-FACTORIAL HepG2 Assay for human Transforming Growth Factor (TGF) (AID 2282967). Conditions: HepG2 Attagene CIS TGFb reporter, mRNA transcription; actives raise or lower the signal. In short, it runs like this: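 Readout: fluorescently labeled reporter cDNA fragments resolved by capillary electrophoresis after RT-PCR. Transfected HepG2 cells dosed for 24 h; endogenous TF activity at TGFB1-linked cis element; gain or loss fitted relative to DMSO.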

Assay [11] in a line: ATG_VDRE_CIS: Attagene CIS-FACTORIAL HepG2 Assay for human Vitamin D Receptor Element (VDRE) (AID 2282968). Conditions: HepG2 VDRE cis-reporter transcription, actives raise or lower the signal. In outline:
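Compounds were applied for 24 h to HepG2 cells transfected with promoter-regulated reporter units. Total RNA was reverse-transcribed, and reporter amplicons were fluorescently labelled and sized by capillary electrophoresis.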

Assay [12] is described as follows: ATG_M_19_TRANS: Attagene TRANS-FACTORIAL HepG2 Assay for M19 Transcription Factor (Internal Marker) (AID 2282974; active = hit-call score of the fitted dose curve at least 0.9, where 1 is the maximum). Conditions: HepG2 Attagene TRANS-FACTORIAL M19 internal marker reporter. In short, it runs like this:
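Fluorescence of 6-FAM-labelled reporter cDNA fragments, separated by capillary electrophoresis, served as the readout. These derived from HepG2 cells carrying transfected GAL4-UAS reporter units after 24 h dosing, with DMSO as negative control.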

Assay [13] has as its target Estrogen receptor (Homo sapiens) (UniProt P03372). The assay is described as follows: ATG_ERa_TRANS: Attagene TRANS-FACTORIAL HepG2 Assay for human Estrogen Receptor alpha (ERa) (AID 2282970; active = hit-call score of the fitted dose curve at least 0.9, where 1 is the maximum). Conditions: HepG2 Attagene TRANS ERa GAL4 reporter, mRNA. In outline: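 Gal4-fusion ERa transactivation, measured as reporter transcript level in transiently transfected HepG2 cells. Exposure 24 h; RT-PCR plus capillary electrophoresis with fluorescence detection.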

Assay [14] deals with X-box-binding protein 1 (Homo sapiens) (UniProt P17861). Kind of assay: ATG_Xbp1_CIS: Attagene CIS-FACTORIAL HepG2 Assay for human X-box Binding Protein 1 (XBP1) (AID 2282972). Conditions: HepG2 XBP1 cis-element reporter, Attagene multiplex; actives raise or lower the signal. In outline:
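Multiplexed cis-reporter readout in transfected HepG2 liver cells. Exposure lasted 24 hours. Activity in either direction was fitted against DMSO as negative control and baseline.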

The target in assay [15] is Androgen receptor (Homo sapiens) (UniProt P10275). Kind of assay: ATG_AR_TRANS: Attagene TRANS-FACTORIAL HepG2 Assay for human Androgen Receptor (AR) (AID 2282973; active = hit-call score of the fitted dose curve at least 0.9, where 1 is the maximum). Conditions: HepG2 Attagene TRANS-FACTORIAL AR reporter transcription. In short, it runs like this:
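HepG2 cells transiently transfected with AR-Gal4 chimera and GAL4-UAS reporter units; chemical exposure 24 h. Reporter mRNA quantified by RT-PCR with fluorescent labelling and capillary electrophoresis; gain-of-signal fitted against DMSO.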

Assay [16] in a line: ATG_GAL4_TRANS: Attagene TRANS-FACTORIAL HepG2 Assay for GAL4 (Internal Marker) (AID 2282976; active = hit-call score of the fitted dose curve at least 0.9, where 1 is the maximum). Conditions: HepG2 Attagene TRANS GAL4 internal marker reporter. In short, it runs like this:
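Background-control readout: GAL4-UAS reporter transcript in transiently transfected HepG2 cells after 24 h compound exposure. Measured by RT-PCR, 6-FAM primer extension, HpaI digest and capillary electrophoresis; gain-of-signal fit versus DMSO.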

Assay [17] addresses Steroid hormone receptor ERR1 (Homo sapiens) (UniProt P11474). Kind of assay: ATG_ERRa_TRANS: Attagene TRANS-FACTORIAL HepG2 Assay for human Estrogen-Related Receptor alpha (ERRa) (AID 2282971; active = hit-call score of the fitted dose curve at least 0.9, where 1 is the maximum). Conditions: HepG2 Attagene TRANS reporter, ERRa transactivation. In outline:
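HepG2 cells transiently transfected with GAL4-UAS reporter units and chimeric NR-Gal4 constructs; after 24 hour compound incubation, reporter mRNA quantified by RT-PCR, fluorescent labelling and capillary electrophoresis, gain of signal versus DMSO.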

For assay [18], the target named is Nuclear receptor subfamily 1 group I member 3 (Homo sapiens) (UniProt Q14994). The assay is described as follows: ATG_CAR_TRANS: Attagene TRANS-FACTORIAL HepG2 Assay for human Constitutive Androstane Receptor (CAR) (AID 2282969; active = hit-call score of the fitted dose curve at least 0.9, where 1 is the maximum;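 note: activators raise reporter mRNA above DMSO so AC50 marks induction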). Conditions: HepG2 Attagene TRANS-FACTORIAL CAR reporter. In short, it runs like this:
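Transiently transfected HepG2, multiplex TRANS reporters (CAR-Gal4 chimera driving GAL4-UAS reporter). 24 h dosing. Readout: reporter transcript by RT-PCR + capillary electrophoresis, fluorescence intensity; positive direction vs DMSO.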

Structures are written as SMILES. “And” between values parts separate entries of the source, which are not always exact repeats. Equal entries are not always repeated. Records with an inconclusive call do not appear. More than one record can exist for a structure, and the calls need not agree. The source made the active and inactive calls. Rule for the calls, unless noted: active = hit-call score of the fitted dose curve at least 0.9, where 1 is the maximum; inactive = score below 0.9.

Sequence of Nuclear receptor subfamily 1 group I member 3 (Homo sapiens) (Q14994 whole entry, looked up, the tested form may be a part): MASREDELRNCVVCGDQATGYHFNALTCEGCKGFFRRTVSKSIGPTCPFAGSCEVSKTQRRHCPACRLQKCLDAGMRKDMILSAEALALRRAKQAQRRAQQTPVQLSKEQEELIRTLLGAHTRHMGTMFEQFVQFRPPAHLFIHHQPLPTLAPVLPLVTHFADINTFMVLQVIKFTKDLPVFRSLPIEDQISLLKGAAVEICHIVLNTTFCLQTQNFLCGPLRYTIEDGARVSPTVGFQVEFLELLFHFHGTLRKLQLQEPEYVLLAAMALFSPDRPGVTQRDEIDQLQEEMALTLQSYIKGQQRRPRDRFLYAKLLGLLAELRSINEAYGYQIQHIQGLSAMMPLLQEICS
Sequence of Estrogen receptor (Homo sapiens) (P03372 whole entry, looked up, the tested form may be a part): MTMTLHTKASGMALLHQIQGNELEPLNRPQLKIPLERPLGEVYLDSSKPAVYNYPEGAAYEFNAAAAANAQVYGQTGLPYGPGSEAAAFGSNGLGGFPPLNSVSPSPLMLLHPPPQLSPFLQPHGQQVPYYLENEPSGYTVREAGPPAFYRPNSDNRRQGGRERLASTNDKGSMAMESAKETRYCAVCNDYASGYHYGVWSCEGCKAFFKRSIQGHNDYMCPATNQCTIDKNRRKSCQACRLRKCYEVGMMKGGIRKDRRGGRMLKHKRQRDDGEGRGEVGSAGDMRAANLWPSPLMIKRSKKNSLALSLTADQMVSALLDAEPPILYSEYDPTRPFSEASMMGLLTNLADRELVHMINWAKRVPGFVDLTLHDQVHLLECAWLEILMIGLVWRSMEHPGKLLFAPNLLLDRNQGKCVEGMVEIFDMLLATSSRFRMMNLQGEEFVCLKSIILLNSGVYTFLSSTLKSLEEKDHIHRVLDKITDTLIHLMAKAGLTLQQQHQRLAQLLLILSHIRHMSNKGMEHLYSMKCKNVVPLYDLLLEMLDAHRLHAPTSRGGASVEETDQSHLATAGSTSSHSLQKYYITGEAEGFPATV
Sequence of Transcription factor Sp1 (Homo sapiens) (P08047 whole entry, looked up): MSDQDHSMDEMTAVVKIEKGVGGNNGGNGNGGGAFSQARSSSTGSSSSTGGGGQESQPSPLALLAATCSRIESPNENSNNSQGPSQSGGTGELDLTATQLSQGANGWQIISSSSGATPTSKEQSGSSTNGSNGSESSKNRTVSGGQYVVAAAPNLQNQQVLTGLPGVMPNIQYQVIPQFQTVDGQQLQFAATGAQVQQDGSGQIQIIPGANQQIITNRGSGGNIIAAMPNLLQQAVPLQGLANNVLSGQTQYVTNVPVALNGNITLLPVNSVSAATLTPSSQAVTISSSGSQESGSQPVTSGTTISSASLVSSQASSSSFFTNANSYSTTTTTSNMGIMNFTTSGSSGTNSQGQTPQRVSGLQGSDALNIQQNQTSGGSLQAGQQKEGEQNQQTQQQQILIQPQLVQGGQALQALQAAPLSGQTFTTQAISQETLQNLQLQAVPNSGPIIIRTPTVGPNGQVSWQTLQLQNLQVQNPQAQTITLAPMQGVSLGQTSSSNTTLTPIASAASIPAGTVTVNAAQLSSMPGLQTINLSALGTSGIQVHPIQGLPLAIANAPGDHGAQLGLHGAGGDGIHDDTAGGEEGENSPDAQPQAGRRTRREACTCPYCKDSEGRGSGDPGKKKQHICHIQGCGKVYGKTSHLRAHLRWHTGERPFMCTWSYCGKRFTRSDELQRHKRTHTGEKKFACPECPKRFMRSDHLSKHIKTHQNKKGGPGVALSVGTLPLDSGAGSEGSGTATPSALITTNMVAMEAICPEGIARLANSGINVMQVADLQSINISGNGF
Sequence of Signal transducer and activator of transcription 3 (Homo sapiens) (P40763 whole entry, looked up, the tested form may be a part): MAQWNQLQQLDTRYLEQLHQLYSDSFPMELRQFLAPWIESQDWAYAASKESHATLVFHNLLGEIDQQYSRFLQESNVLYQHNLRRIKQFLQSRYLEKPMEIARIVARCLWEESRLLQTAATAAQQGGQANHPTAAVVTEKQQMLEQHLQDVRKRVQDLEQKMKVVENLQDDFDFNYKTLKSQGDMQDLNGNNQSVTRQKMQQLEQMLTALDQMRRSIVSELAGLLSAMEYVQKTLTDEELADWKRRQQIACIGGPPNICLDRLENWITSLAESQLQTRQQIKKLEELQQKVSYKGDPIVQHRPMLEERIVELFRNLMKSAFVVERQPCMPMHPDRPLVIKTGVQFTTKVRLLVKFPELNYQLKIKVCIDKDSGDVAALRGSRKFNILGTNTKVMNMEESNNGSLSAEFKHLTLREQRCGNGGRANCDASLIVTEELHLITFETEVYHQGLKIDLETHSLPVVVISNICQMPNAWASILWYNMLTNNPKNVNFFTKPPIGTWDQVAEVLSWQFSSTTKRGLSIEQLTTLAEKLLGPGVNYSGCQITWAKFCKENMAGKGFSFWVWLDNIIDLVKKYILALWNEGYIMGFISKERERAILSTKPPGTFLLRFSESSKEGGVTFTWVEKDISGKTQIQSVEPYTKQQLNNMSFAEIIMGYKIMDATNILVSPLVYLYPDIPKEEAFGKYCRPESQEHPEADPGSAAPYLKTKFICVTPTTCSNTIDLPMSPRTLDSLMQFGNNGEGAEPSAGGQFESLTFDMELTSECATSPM
Sequence of X-box-binding protein 1 (Homo sapiens) (P17861 whole entry, looked up): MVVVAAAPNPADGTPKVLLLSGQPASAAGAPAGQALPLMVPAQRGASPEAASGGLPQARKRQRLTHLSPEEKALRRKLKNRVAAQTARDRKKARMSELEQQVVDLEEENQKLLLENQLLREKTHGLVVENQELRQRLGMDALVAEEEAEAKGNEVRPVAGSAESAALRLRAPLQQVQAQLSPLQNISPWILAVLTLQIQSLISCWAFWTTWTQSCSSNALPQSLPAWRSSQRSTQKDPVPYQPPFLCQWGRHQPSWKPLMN
Sequence of Androgen receptor (Homo sapiens) (P10275 whole entry, looked up, the tested form may be a part): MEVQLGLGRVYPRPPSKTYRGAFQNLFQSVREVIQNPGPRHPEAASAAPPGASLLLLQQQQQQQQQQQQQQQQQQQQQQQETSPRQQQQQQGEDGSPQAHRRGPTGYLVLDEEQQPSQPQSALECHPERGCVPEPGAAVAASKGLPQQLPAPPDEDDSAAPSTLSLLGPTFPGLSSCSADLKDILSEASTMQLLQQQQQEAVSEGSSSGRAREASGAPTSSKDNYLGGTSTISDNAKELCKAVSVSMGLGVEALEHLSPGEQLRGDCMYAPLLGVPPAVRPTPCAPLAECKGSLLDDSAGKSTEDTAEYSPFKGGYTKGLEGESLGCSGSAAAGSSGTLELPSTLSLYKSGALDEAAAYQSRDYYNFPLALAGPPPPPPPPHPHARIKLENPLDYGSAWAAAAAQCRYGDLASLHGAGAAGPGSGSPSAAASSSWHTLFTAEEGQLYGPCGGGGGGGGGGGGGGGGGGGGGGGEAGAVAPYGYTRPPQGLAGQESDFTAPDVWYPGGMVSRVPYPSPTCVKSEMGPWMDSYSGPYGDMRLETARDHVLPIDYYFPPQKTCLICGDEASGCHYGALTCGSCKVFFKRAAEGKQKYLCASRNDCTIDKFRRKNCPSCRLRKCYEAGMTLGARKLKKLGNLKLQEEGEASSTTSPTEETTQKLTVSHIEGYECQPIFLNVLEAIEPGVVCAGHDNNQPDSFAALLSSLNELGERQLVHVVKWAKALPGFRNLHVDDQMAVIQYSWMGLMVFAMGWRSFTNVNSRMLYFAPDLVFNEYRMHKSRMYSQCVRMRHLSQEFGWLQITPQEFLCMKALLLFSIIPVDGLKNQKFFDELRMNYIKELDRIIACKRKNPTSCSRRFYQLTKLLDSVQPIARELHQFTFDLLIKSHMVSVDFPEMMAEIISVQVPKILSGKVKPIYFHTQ
Sequence of Steroid hormone receptor ERR1 (Homo sapiens) (P11474 whole entry, looked up, the tested form may be a part): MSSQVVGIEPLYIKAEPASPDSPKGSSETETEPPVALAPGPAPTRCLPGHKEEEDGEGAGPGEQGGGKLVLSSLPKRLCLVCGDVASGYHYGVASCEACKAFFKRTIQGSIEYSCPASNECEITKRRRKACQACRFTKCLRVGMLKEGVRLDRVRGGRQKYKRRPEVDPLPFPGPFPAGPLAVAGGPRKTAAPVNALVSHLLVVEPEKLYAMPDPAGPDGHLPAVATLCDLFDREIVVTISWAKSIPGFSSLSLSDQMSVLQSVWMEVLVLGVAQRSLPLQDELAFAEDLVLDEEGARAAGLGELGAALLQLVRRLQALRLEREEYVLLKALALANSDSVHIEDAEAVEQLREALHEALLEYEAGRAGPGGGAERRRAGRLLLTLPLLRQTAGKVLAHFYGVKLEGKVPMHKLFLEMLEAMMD

For `O=C(O)C(F)(F)C(F)(F)C(F)(F)C(F)(F)C(F)(F)F`, the molecule was called inactive in [1], in assay [2], in assay [3], in assay [4], in assay [5] and in assay [6]. In addition, the call in [7], in [8], in assay [9], in assay [10], in assay [11] and in assay [12] was inactive.
Turning to `c1ccc(-c2ccccc2)cc1`, the call in assay [1], in [2], in assay [3], in [4], in [5] and in assay [6] was inactive. In addition, the call in assay [7], in assay [8], in assay [9], in [10], in assay [13] and in assay [14] was inactive. Besides, the molecule was called inactive in assay [15], in assay [12] and in [16].
For the molecule `CC(c1ccc(O)cc1)(c1ccc(O)cc1)c1ccc(O)cc1`, the call in [1], in assay [3], in assay [6], in assay [9], in assay [10] and in [17] was inactive. Further, the molecule was called inactive in assay [12] and in assay [16]. For the same molecule, the concentration at half-maximal activity (AC50) in assay [2] was 11.1 µM (active); in assay [4] it was 19.6 µM (active); in assay [5], 2.64 µM (active); in [7] it was 17.3 µM (active); in assay [8] it was 11.9 µM (active); in assay [11] it was 6.08 µM (active). In [13], the half-maximal activity concentration (AC50) is 129 nM (active).
As to `c1cc2ccc3cccc4ccc(c1)c2c34`, the call in [1], in assay [2], in assay [3], in assay [4], in [5] and in [6] was inactive. Besides, the molecule was classed as inactive in [7], in assay [8], in [9], in assay [10], in assay [11] and in [18]. The molecule was classed as inactive in [13], in assay [17], in [14], in [15], in assay [12] and in assay [16].
On to `CCSC(=O)N(CC)C1CCCCC1`, for which the call in assay [1], in assay [2], in [3], in assay [4], in [5] and in [6] was inactive. Besides, the result in assay [7], in assay [8], in [9], in assay [10], in assay [13] and in assay [14] was inactive. Further, the outcome in assay [12] was inactive. For the same molecule, in [11], the half-maximal activity concentration (AC50) was 18.1 µM (active).
Regarding `Sc1ccccc1`, the result in [2], in assay [3], in [4], in [5], in assay [6] and in assay [7] was inactive. Further, the result in assay [8], in assay [9], in [10], in assay [11], in assay [18] and in assay [12] was inactive. Moreover, in assay [16], the molecule was called inactive. Also, the AC50 in assay [11] was 27.1 µM (active); in assay [13], 27.1 µM (active) and 42.2 µM (active).
